Molecules are shown by their SMILES. Inconclusive results are not listed. A call without a number means that no potency is given here. Active and inactive are the calls of the source. Calls come from the whole dose curve; as a rule, active = well fitted inhibition curve with a large enough effect; inconclusive = small, poorly fitted or top-dose-only effect; inactive = flat fitted curve, though single readings scatter. Where a SMILES comes first, the peptide text is derived from it. Bridges are numbered along the chain shown (N, C = ends). [ ]: non-standard residue; d: D form. NMeY = CN[CH](Cc1ccc(O)cc1)C(=O)O

Results on 11 molecules are retold here after PubChem BioAssay (NCATS).
Potency is the fitted concentration of half-maximal effect.

This test can be described thus: P-glycoprotein substrates identified in KB-8-5-11 adenocarcinoma cell line, qHTS therapeutic library screen (AID 1346987). Note: nearly all actives have a fitted effect of over 65% in size. The conditions noted are these: KB-8-5-11 (P-gp overexpressing) viability, CellTiter-Glo, 72 h; series mostly up to 44.5 µM. The method, boiled down: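 Steps: plate 500 KB-8-5-11 cells/well in DMEM + 10% FCS (colchicine removed); pin compounds in dose-response; incubate 72 h, 37 degree C, 5% CO2; add CellTiter-Glo, 5 min; read luminescence.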
On to `CC12CCC(C(OC3OC(COC4OCC(O)(CO)C4O)C(O)C(O)C3O)C1)C(C)(C)O2` (stereo unspecified), for which the Potency entry was “inactive”.
The result for `O=[N+]([O-])c1cccc2[nH]c(CNc3nc(N4CCOCC4)nc4c3ncn4-c3ccsc3)nc12` reads 103 nM (active).
Turning to `CNCc1ccc(-c2cc(-c3nc(-c4ccc(S(=O)(=O)C(C)C)cc4)cnc3N)on2)cc1`, the Potency is 1300 nM (active).
With `CCC(C)C1NC(=O)C2CCCN2C(=O)C(NC(C)=O)C(C)OC(=O)C(Cc2ccc(OC)cc2)N(C)C(=O)C2CCCN2C(=O)C(C(C)C)NC1=O` (stereo unspecified) (Ac-TPIVP[NMeY](Me); ester 1-C; configuration not given here) the entry was “inactive”; with `COc1ccc(CCC(=O)c2c(O)cc(O)cc2O[C@@H]2O[C@H](CO)[C@@H](O)[C@H](O)[C@H]2O)cc1`, “inactive”; with `C[C@H](NC(=O)CCc1nc2ccccc2c(=O)[nH]1)c1ccccc1`, “inactive”.
Consider `CC(C)(C)Nc1nc(Nc2ccc(C(N)=O)cc2)cc(N)c1C#N`, for which the Potency is 2060 nM (active).
The result for `COc1cc(Nc2nc3c(s2)CCCC3c2ccc(F)cc2)ccc1-n1cnc(C)c1` (stereo unspecified) reads 20600 nM (active); that for `CC1=C(C(=O)O[C@@H]2O[C@H](COC3OCC(O)C(O)C3O)[C@@H](O)[C@H](O)[C@H]2O)C(C)(C)CCC1` (stereo partly specified), “inactive”; that for `CC(=O)CCC1=C(C)C(O[C@@H]2O[C@H](CO)[C@@H](O)[C@H](O)[C@H]2O)C(O)CC1(C)C` (stereo partly specified), “inactive”.
With `Cc1ccccc1NC(=O)Nc1ccc(CC(=O)N(C)[C@@H](CC(C)C)C(=O)NCC[C@H](NC(=O)[C@@H]2CCCN2S(=O)(=O)c2cc(Cl)cc(Cl)c2)C(=O)O)cc1`, the Potency result was “inactive”.
